# Bioassay records from PubChem BioAssay.
# PLK1 PBD inh: PLK1 (human) polo-box domain binding inhibition; Plk1 PBD binding of FITC phosphopeptide, fluorescence polarization; P53350; Potency, µM, for the others: max response, negative = inhibition, hits mostly inhibitors; 2.8% of 360,000 active; note: series mostly up to about 57 µM; nearly all actives have a fitted effect of over 65% in size
# TDP1 cell CPT: growth inhibition of DT40 Tdp1-/-;hTDP1 cells with camptothecin (screen for TDP1 inhibitors); AID 686979; Potency, µM (titrated, usually from 46.2 µM), without a hit: at the highest dose activity change, negative = growth inhibition, usual class: inhibitors; 12% of 420,000 active; chicken DT40 Tdp1-/-;hTDP1 cells + 20 nM CPT, ATP luminescence, 48 h; note: nearly all actives have a fitted effect of over 55% in size
#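 Cell growth measured by CellTiter-Glo luminescence after a minimum 48 h, 37 C compound exposure with 20 nM CPT in Tdp1-knockout DT40 cells stably expressing hTDP1, seeded 400/well; qHTS titration format.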
# KAT2A inh: inhibitors of human GCN5L2 histone acetyltransferase; 0.21% of 390,000 active; Potency, µM (highest dose often 58.9 µM), without a hit: top-dose activity change, negative = inhibition, actives largely listed as inhibitors; AID 504327; GCN5L2 HAT assay, ThioGlo1 CoA-SH fluorescence
#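 Titration-based screen in which CoA formation is detected via maleimide probe ThioGlo1 (50uM) turning fluorescent on thiol reaction; substrates H3(1-25) 75uM and acetyl-CoA 70uM, GCN5L2 20nM, 20 min incubation at room temperature.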
# TDP1 block: TDP1 (human) enzyme inhibition | recombinant TDP1, AlphaScreen DNA substrate cleavage | Potency, µM (series often up to 130 µM), inactives show top-dose activity change, negative = inhibition, usual class: inhibitors | 0.28% of 350,000 active; note: nearly all actives have a fitted effect of over 40% in size
#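 AlphaScreen read-out: signal falls as enzyme removes the 3' tyrosine-FITC from a 5'-biotinylated DNA oligo (15 nM, 5 min, RT). Enzyme was E. coli-made recombinant Tdp1 at 1 nM, exposed to compound for 15 min beforehand; beads 10 ug/ml, 10 min.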
# VDR inhibitor: blocks the human vitamin D receptor. P11473. VDR-SRC2-3 peptide fluorescence polarization, 2 h. Potency, µM, without a hit: max response, negative = inhibition, hits mostly inhibitors. 0.93% of 400,000 active. AID 504847
# Target sequence (P11473 whole entry, looked up): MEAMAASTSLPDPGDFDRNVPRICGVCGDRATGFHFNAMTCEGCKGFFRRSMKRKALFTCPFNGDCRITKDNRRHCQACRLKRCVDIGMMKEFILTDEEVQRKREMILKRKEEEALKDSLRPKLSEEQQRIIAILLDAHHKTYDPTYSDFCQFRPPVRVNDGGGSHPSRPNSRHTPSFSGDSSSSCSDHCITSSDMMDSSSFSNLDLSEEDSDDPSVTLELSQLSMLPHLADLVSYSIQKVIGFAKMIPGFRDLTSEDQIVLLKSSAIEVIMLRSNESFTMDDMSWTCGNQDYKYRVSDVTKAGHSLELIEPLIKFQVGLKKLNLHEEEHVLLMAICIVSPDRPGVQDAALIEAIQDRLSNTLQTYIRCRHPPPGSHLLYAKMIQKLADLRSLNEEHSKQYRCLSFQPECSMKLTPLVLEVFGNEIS
#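 Two reagent solutions held at 4 deg C in the dark were dispensed, compounds pinned at 23 nl, and the mixture incubated 2 h at room temperature. Read-out: fluorescence polarization of VDR–SRC2-3 peptide binding.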
# TDP1 cell noCPT: qHTS for Inhibitors of human tyrosyl-DNA phosphodiesterase 1 (TDP1): qHTS in cells in absence of CPT; AID 686978, 2013; Potency, µM (series often up to 46.2 µM), inactives show at the top dose activity change, negative = growth inhibition, actives largely listed as inhibitors; 15% of 420,000 active; DT40 Tdp1-/- hTDP1 cells, no CPT, ATP luminescence, 48 h; note: nearly all actives have a fitted effect of over 55% in size
#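 Compound effects on proliferation are scored in DT40 Tdp1-/-;hTDP1 cells in the absence of CPT. ATP levels (CellTiter-Glo luminescence) are recorded after a ≥48 hr, 37 °C incubation.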
# Active calls of the source: *; ? = inconclusive; . = no result shown; ! = repeats disagree; [ ] = another dose, or the depositor's remark. This is a sample that favours compounds with a hit; in the whole collection about 18% have one here. Calls come from the whole dose curve; as a rule, active = well fitted curve in the direction sought with a large enough effect; inconclusive = small, poorly fitted or top-dose-only effect, or another doubt; inactive = no such curve, though single readings can be large; an effect the other way counts as inactive or inconclusive. % is set by controls: 0 for no effect and ±100 for the full control effect; potency is the fitted concentration of half-maximal effect.
SMILES,PLK1 PBD inh,TDP1 cell CPT,KAT2A inh,TDP1 block,VDR inhibitor,TDP1 cell noCPT
C1CCCCCC(NCCN2CCNCC2)CCCCC1,1%,3.7µM*,-2%,.,6%,2.6µM*
N#CCCCS(=O)(=O)c1nc2ccccc2s1,.,.,.,7%,-1%,.
CNC(=S)NNC(=O)c1c(C)nc2cc(C)ccn12,-7%,1%,1%,.,-2%,-14%
Cc1ccc(NC(=S)NC(=O)c2cccs2)cc1F,-1%,-108%,-4%,2%,-2%,7.3µM*
COCCNC(=O)/C(C#N)=C/c1c(N2CCN(c3ccc(OC)cc3)CC2)nc2c(C)cccn2c1=O,-5%,23µM*,?,.,-5%,23µM*
CC(C)(C)C(=O)OCOP(=O)(OCOC(=O)C(C)(C)C)C(C)(Oc1ccc(O)cc1)P(=O)(OCOC(=O)C(C)(C)C)OCOC(=O)C(C)(C)C,.,.,-4%,-1%,-3%,.
CC(C)CN1C(=O)CSCC1(C)C(=O)NC(C)C (stereo not given),-15%,31%,.,.,.,4%
CC(=O)Nc1ccc(NC(=O)c2ccccc2C)cc1,-3%,-2%,-6%,1%,7%,6%
COc1cc(NC(=O)c2cc(C)nc3ccccc23)cc(OC)c1,8%,?,-5%,0%,11%,2%
CCCCN(CCCC)CCNC(=O)c1cn(CC)c2ccc(S(=O)(=O)N3CCc4ccccc4C3)cc2c1=O,-2%,21µM*,-7%,7%,3%,23µM*
CCOc1cc(/C=N/Nc2nc(N3CCCC3)nc(N3CCCC3)n2)ccc1O,3%,?,-6%,2%,11%,?
CN(Cc1ccccc1)C(=O)CN1CCN(S(=O)(=O)c2ccc(Cl)c(Cl)c2)CC1,-4%,?,0%,2%,15%,18µM*
CCCCN(C(=O)NC(=O)Nc1ccc(C)cn1)S(C)(=O)=O,-7%,4%,3%,3%,1%,0%
c1ccc(-c2cc3c(N4CCOCC4)ncnc3s2)cc1,-3%,16µM*,-9%,4%,4%,15µM*
CC(C)C[C@@H](/C=C/S(C)(=O)=O)NC(=O)[C@H](CC(C)C)NC(=O)[C@H](CC(C)C)NC(=O)OCc1ccccc1,.,.,7%,6%,5%,.
Cn1cccc1CC(=O)NNC(=S)Nc1ccc(Cl)cc1,-30%,9%,1%,9%,-18%,-3%
Cc1ccccc1Nc1n[nH]c(C)c1[N+](=O)[O-],-7%,3%,-2%,2%,-8%,1%
CCN(CC)C(=O)C1=C(C)N(CCC2=CCCCC2)C(=O)C(CC(=O)NC(c2ccccc2)c2ccccc2)C1 (stereo not given),1%,18µM*,.,.,.,?
CN(C)CC/C=C1\c2ccc(F)cc2Sc2cc(F)c(Cl)cc21,5%,?,.,.,-5%,?
NC(=O)CN(c1ccc(Oc2ccccc2)cc1)S(=O)(=O)c1ccccc1,2%,21µM*,?,2%,-3%,?
CCCCCCCn1c2c(c(=N)c3ccccc31)CCC2,1%,0.52µM*,-8%,8%,-20%,0.58µM*
CC(=O)Nc1ccc(NS(=O)(=O)c2cccc3ccccc23)cc1,-3%,?,-1%,0%,8%,-18%
CCN1C(=O)C(O)(c2c[nH]c3ccccc23)c2cc(Br)ccc21 (stereo not given),.,-10%,-5%,5%,-19%,?
Cc1[nH]c2c(Br)cccc2c1[C@H]1[C@@H](CC#N)C1(C)C,-17%,16µM*,-5%,3%,-2%,?
S=C(Nc1ccc(Oc2ccccc2)cc1)NC1CCCC1,-3%,-1%,-6%,3%,-29%,?
Cc1ccc(Cn2ncc3c(N4CCN(c5ccccc5C)CC4)ncnc32)cc1,1%,23µM*,-12%,2%,3%,16µM*
ON=Cc1ccnc2ccccc12,0%,-23%,.,.,.,?
O=C(NCc1ccco1)C1CC(c2ccc(Cl)c(Cl)c2)=NO1 (stereo not given),-3%,13µM*,0%,0%,1%,8.2µM*
